DT40 TDP1 CPT: DT40-hTDP1 cell growth loss with CPT | chicken DT40 Tdp1-/-;hTDP1 cells + 20 nM CPT, ATP luminescence, 48 h | Potency, µM (top dose mostly 46.2 µM), hits mostly inhibitors | hit rate 12% among 420,000; note: nearly all actives have a fitted effect of over 55% in size
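Chicken DT40 Tdp1-/- cells complemented with human TDP1, 400 cells/well, exposed to compounds plus 20 nM camptothecin for at least 48 h at 37 C; viability read as ATP content by CellTiter-Glo luminescence.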
TDP1 inh: inhibitors of human tyrosyl-DNA phosphodiesterase TDP1 | Q9NUW8 | recombinant TDP1, AlphaScreen DNA substrate cleavage | Potency, µM (highest dose often 130 µM), hits mostly inhibitors | hit rate 0.28% among 350,000 | AID 485290; note: nearly all actives have a fitted effect of over 40% in size
Target sequence (Q9NUW8 whole entry, looked up): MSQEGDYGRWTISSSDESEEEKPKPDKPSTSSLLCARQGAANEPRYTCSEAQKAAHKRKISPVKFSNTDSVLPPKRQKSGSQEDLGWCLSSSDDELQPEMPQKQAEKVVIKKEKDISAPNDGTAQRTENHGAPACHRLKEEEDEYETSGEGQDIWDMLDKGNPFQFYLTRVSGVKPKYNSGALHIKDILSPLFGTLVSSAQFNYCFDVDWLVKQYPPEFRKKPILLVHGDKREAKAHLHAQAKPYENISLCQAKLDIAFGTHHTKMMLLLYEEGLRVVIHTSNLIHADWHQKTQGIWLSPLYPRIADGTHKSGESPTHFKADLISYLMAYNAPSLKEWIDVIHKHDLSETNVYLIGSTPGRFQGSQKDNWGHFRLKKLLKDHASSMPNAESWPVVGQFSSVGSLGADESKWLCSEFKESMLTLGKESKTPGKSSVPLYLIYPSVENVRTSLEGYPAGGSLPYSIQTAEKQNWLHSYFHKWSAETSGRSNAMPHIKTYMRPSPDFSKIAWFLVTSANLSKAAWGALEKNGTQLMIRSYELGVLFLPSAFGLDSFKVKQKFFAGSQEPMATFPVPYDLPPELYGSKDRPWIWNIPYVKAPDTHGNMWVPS
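Signal: AlphaScreen proximity between streptavidin donor and anti-FITC acceptor beads on intact substrate. Reaction: Tdp1 1 nM, substrate 15 nM final, 5 min RT after 15 min compound preincubation.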
TDP1 cell noCPT: qHTS for Inhibitors of human tyrosyl-DNA phosphodiesterase 1 (TDP1): qHTS in cells in absence of CPT | hit rate 15% among 420,000 | DT40 Tdp1-/- hTDP1 cells, no CPT, ATP luminescence, 48 h | Potency, µM (titrated, usually from 46.2 µM), usual class: inhibitors | AID 686978, 2013; note: nearly all actives have a fitted effect of over 55% in size
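Growth kinetics read by CellTiter-Glo luminescence after ≥48 hr at 37 °C. Cells: DT40 Tdp1-/- stably carrying human TDP1, 400 per well, compound exposure in the absence of CPT (DMSO vehicle).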
TGFb SMAD3 inh: inhibitors of TGF-b signaling | AID 588855 | HepG2 CAGA-GFP TGF-b/SMAD3 reporter, GFP fluorescence, 18 h; TGF-beta stimulated, 500 pg/mL final | Potency, µM (highest dose often 46.1 µM), most hits filed as inhibitors | hit rate 1.2% among 410,000; note: nearly all actives have a fitted effect of over 65% in size
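Inhibition was scored as loss of TGF-beta-induced (500 pg/mL final, 18 hours, 37 degrees C) GFP in HEPG2 cells carrying a CAGA-GFP reporter, in DMEM with 1% FBS. Well GFP was summed per cell; Activity was normalised to unstimulated and stimulated DMSO wells, then concentration-response fitting.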
HepG2 tox: counter-screen for TGF-b inhibitors: cytotoxicity in HepG2 cells; HepG2 CAGA-GFP viability, ATP luminescence, 18 h; Potency, µM (series often up to 46.1 µM), usual class: cytotoxic; hit rate 0.76% among 410,000
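CellTiter-Glo luminescence gave cytotoxicity after 18 hours at 37 degrees C. The cells were HepG2 CAGA-GFP in 1% FBS DMEM, stimulated with 500 pg/mL TGF-beta after compound addition. %Activity was normalised to no-cell wells (complete cell-killing) and DMSO (no toxicity), and curves were fitted and classified.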
IL-1B inflam inh: inflammasome signaling inhibition, IL-1 beta readout. AID 743279. THP-1 LPS/ATP IL-1B secretion, AlphaLISA, 16 h; active compounds read low. activity change, % at 57.5 µM. hit rate 4.7% among 360,000; in the data active = activity change below about -50%; inconclusive = mostly about -30% to -49%
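Secreted IL-1B measured by AlphaLISA bead assay after 16 h compound exposure of THP-1 cells; compounds (final up to 57.5 uM) added 1 h before LPS (250 ng/mL) and ATP (1.25 mM) stimulation; lower signal means less secretion.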
Hits are given with their value; – = inactive; ? = inconclusive; · = not tested or not shown; [ ] = dose if it differs, or a comment. The list is not random: actives were taken first. Their share in the collection is about 18%. Unless noted, calls come from the whole dose curve; as a rule, active = well fitted curve in the direction sought with a large enough effect; inconclusive = small, poorly fitted or top-dose-only effect, or another doubt; inactive = no such curve, though single readings can be large; an effect the other way counts as inactive or inconclusive.

SMILES	DT40 TDP1 CPT	TDP1 inh	TDP1 cell noCPT	TGFb SMAD3 inh	HepG2 tox	IL-1B inflam inh
CCOCCCn1c(SCC(=O)Nc2ccc(F)cc2)nc2c(sc3ccccc32)c1=O	–	–	–	–	–	·
OC(c1cccnc1)c1ccc2c(c1)CN(Cc1cn(-c3ccccc3)nc1-c1ccccc1)CCO2 (configuration not stated)	–[9.04 µM]	·	?	·	·	·
CCOc1ncccc1C(=O)OCC(=O)c1ccc(Br)s1	?	–	4.6µM	–	–	–
CC(=O)N1c2ccc(S(=O)(=O)N(C)C3CCCCC3)cc2CC1C (configuration not stated)	–	–	–	–	–	–
COc1cccc(/C(O)=C/c2nc3ccc(C(=O)NCCc4ccc(Cl)cc4)cc3[nH]c2=O)c1	6.5µM	–	6.5µM	–	–	–
COc1ccccc1N1CCN(C(=O)c2cc(-c3ccc(Cl)cc3)on2)CC1	22µM	–	?	–	–	–
Cc1cccc(NC(=O)CSc2cccc3cccnc23)c1C	–	·	–	?	–	–
Cc1ccc(-c2noc(CCC(=O)N(C)c3ccccc3C)n2)cc1	?	–	15µM	–	–	–
COCCn1c(=O)c(-c2cn(C)c3ccccc23)nc2cncnc21	–	·	–	·	·	·
COc1ccc(OCCN2CCN(S(=O)(=O)c3ccccc3C(F)(F)F)CC2)cc1	?	–	?	?	–	–
Cc1ccc(S(=O)(=O)N2CCC(=O)N(CCOCc3cccc(C)c3)CC2)cc1	10µM	–	?	?	–	–
COc1ccc(-c2csc(NC(=O)CSC(C)C(=O)Nc3cc(C)on3)n2)cc1OC (configuration not stated)	18µM	–	10µM	–	–	–
COCCCn1c(SCC(=O)Nc2ccc(OC)cc2)nc2c(sc3ccccc32)c1=O	–	–	–	–	–	·
CC1(C)C(=O)NCCN1C(=O)CSc1nccc(-c2ccc(Br)cc2)n1	?	–	16µM	–	–	–
Cc1ccc(-c2csc3ncnc(N4CCN(C(=O)c5ccco5)CC4)c23)cc1	?	–	?	?	–	–
O=C(O)c1ccc(OS(=O)(=O)c2ccc(Cl)s2)cc1	–	–	–	–	–	–
Nc1nnnn1/N=C/c1cc(Br)ccc1O	–	·	–	–	–	–
Cc1cc(N2CCN(c3cccc(C(F)(F)F)c3)CC2)n2ncnc2n1	?	–	23µM	–	–	–
O=C(C1CCCN(S(=O)(=O)c2ccccc2)C1)N1CCCCC1 (configuration not stated)	–	–	–	–	–	–
COc1ccccc1N1CCN(CC(O)COc2ccc(Cl)c(C)c2)CC1 (configuration not stated)	?	·	?	–	–	·
COc1cc(NC(=S)NC(=O)c2c(OC)cccc2OC)ccc1NC(=O)c1cccs1	10µM	–	9.2µM	–	–	–
COc1ccccc1NC(=O)CSC1=Nc2ccccc2C2=NC(Cc3ccccc3)C(=O)N12 (configuration not stated)	23µM	–	?	–	–	·
CC1(C)C(=O)Nc2ccccc2N1C(=O)Cn1ncc(Cl)c(Cl)c1=O	23µM	–	23µM	–	–	-99
CC(C)(C)NC(=O)CSc1nc2ccc(Nc3nc(N4CCOCC4)nc(N4CCOCC4)n3)cc2s1	13µM	–	6.5µM	?	–	–
O=c1cc(-c2ccc([N+](=O)[O-])cc2)c2cc3c(cc2[nH]1)OCCO3	?	–	10µM	–	–	?
SMILES	DT40 TDP1 CPT	TDP1 inh	TDP1 cell noCPT	TGFb SMAD3 inh	HepG2 tox	IL-1B inflam inh
COc1ccc(N2CC(C(=O)Nc3nnc(SCC(=O)NCC4CCCO4)s3)CC2=O)cc1 (configuration not stated)	?	·	–	–	–	–
Cc1ccc(-c2noc(CN3CCN(C(c4ccccc4)c4ccccc4)CC3)n2)cc1	?	–	?	–	–	–
CC(C)OCCCn1c(=O)c2ccccc2n2c(-c3ccc(F)c(F)c3)nnc12	?	–	?	–	–	·
O=C(NN=C1CCCC1)c1ccc(Cl)cc1	–	·	–	–	–	–
COc1ccccc1NC(=O)C1=C(C)Nc2ncnn2C1c1ccc[nH]1 (configuration not stated)	–	–	–	–	–	·
CCOC(=O)[C@]12CCCC=C1N(CCC1=CCCCC1)C(=O)[C@H](CC(=O)NCc1cccc(C(F)(F)F)c1)C2	18µM	·	?	·	·	–
Cc1ccc(CNC(=O)CSc2c(C(C)C)cnc3c2c(=O)n(C)c(=O)n3C)cc1	15µM	–	26µM	–	–	·
Cc1ccc(Oc2ccc(OCC(=O)NC3CCS(=O)(=O)C3)cc2)cc1 (configuration not stated)	23µM	–[0.0935 µM]	16µM	–	–	–
O=C(O)c1ccccc1OCCOc1ccccc1C(=O)O	–	–	–	–	–	–
O=c1cc2nc(-c3ccccc3)nc(SCc3cccc(Br)c3)n2[nH]1	?	–	9.2µM	?	–	·
O=C(Nc1ccc(F)cc1)c1oc2ccccc2c1NC(=O)C1CCCCC1	?	–	29.1µM	–	–	·
C[C@@H]1CN([C@H](C)CO)C(=O)c2cc(-c3ccccc3)cnc2O[C@@H]1CN(C)C(=O)C1CCOCC1	–	·	–	–	–	–
Cc1cccc(Oc2ncc(-c3ccc(Cl)cc3)cn2)c1C	?	–	21µM	–	–	–
CCOc1ccc(NC(=O)c2ccccc2NC(=O)CN2CCCCCC2)cc1	–	–	?	–	–	–
C[C@H]1CN([C@@H](C)CO)S(=O)(=O)c2ccc(Br)cc2O[C@H]1CN(C)S(=O)(=O)c1ccccc1	16.4µM	·	16.4µM	–	–	–
COc1cc(OC)c(NC(=O)Cn2c(=O)oc3cc(S(=O)(=O)N4CCCC4)ccc32)cc1Cl	?	–	18µM	–	–	·
O=C(Nc1cc(F)ccc1F)N1CCN(c2ccnc3cc(Cl)ccc23)CC1	4.1µM	·	5.2µM	–	–	?
O=C(COc1ccc(Cl)cc1)Nc1ccc2nc(SCC(=O)N3CCOCC3)sc2c1	?	–	15µM	–	–	·
Cc1noc2ncnc(NCc3cccc(Cl)c3)c12	16µM	–	18µM	–	–	·
O=C(COc1ccccc1)Nc1ccc(S(=O)(=O)NCc2ccco2)cc1	?	–	?	–	–	–
COc1ccc(Cl)cc1-c1cc(C(=O)NCc2ccc(F)cc2)[nH]n1	6.5µM	·	8.2µM	–	–	–
Cc1ccc(-n2c(C)cc(C(=S)N3CCOCC3)c2C)cc1C	23µM	–	15µM	–	–	-67
CCOC(=O)c1c(NC(=O)COC(=O)c2cnccn2)sc(C)c1C	–	–	–	–	–	–
O=C(CNC(=O)c1ccc(F)cc1)N/N=C/c1cc(Br)ccc1OC(=O)/C=C/c1ccco1	9.2µM	·	2.59µM	?	–	–
COC(=O)[C@@]1(Cc2ccc(F)cc2)[C@H]2c3cc(C(=O)N(C)C)n(CCc4c[nH]c5ccc(O)cc45)c3C[C@H]2CN1C(=O)c1ccccc1	?	·	?	·	·	–
O=C(Nc1ccc(F)cc1F)c1ccc2c(=O)n3c(nc2c1)CCC3	–	–	–	–	–	–

Assay outcomes: PubChem, National Center for Advancing Translational Sciences (NCATS)
